Reference: PubChem BioAssay (NCI)
About 83,000 compounds went through this panel and 20% of them were active in at least one assay; those are over-represented in the sample as a whole.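 48-hour exposure, single concentration, 96-well plates; percent growth endpoint where 0 means no net growth. Active: below 10.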 Unmarked numbers belong to inactive results. The source made the active and inactive calls.

Test system: MDA-MB-468 breast
Experiment: NCI-60 one-dose screen, 48 h (100 = growth as untreated, 0 = no growth, -100 = all killed)
Conditions: 10 µM unless noted

**Q.** `Clc1ccc2c(c1)-c1ccccc1C1=NCCN12` was tested. Which growth did it give?
**A.** 7.52% (active)

**Q.** For `CN(C)N=Nc1nn(C(=O)Nc2ccc(Cc3ccccc3)cc2)c2ccccc12`, which growth is on record?
**A.** 69.2%

**Q.** `CC(C)(CCN=C(N)Nc1ccccn1)c1ccc(C(F)(F)F)cc1` was tested. Which growth did it give?
**A.** 3.96% (active)

**Q.** `CCCCCN1C(=O)CCC1=O` was tested. Which growth did it give?
**A.** 108%

**Q.** `Fc1ccc(C(c2ccc(F)cc2)C(Cl)Cl)cc1` was tested. Which growth did it give?
**A.** 104%

**Q.** How did the growth turn out when `Clc1ccc(-c2nc(NCCc3ccccc3)nc3c(NCCc4ccccc4)cnn23)cc1` was run?
**A.** 47.8%

**Q.** `CCN(C(C)=O)c1ccc([N+](=O)[O-])cc1` was tested. Which growth did it give?
**A.** 103%

**Q.** For `NCCCOc1cc2ccccc2cc1C(=O)NCCCOc1cc2ccccc2cc1C(=O)Nc1ccc(Cl)cc1O`, which growth is on record?
**A.** -89.6% (active)

**Q.** For `Cc1cc(Nc2cccc(C(F)(F)F)c2)n2c(nc3ccccc32)c1C#N`, which growth is on record?
**A.** -4.87% (active)

**Q.** `Cc1ccc(S(=O)(=O)OC2COCOC2C(OS(=O)(=O)c2ccc(C)cc2)C2OCOCC2OS(=O)(=O)c2ccc(C)cc2)cc1` (stereo not given) was tested. Which growth did it give?
**A.** 108%

**Q.** `Cc1ccc2oc(=O)cc(-c3sc(N4CCCCC4)nc3-c3ccccc3)c2c1` was tested. Which growth did it give?
**A.** 102%

**Q.** Which growth does the source give for `COc1ccc(Cn2c(SC)nc(=O)n(Cc3ccc(Cl)cc3)c2=O)cc1` here?
**A.** 107%

**Q.** `Nc1ccc(C2=NN(C(=O)c3cc(-c4ccc(Cl)cc4)nc4ccccc34)C(c3ccccc3)C2)cc1` (stereo not given) was tested. Which growth did it give?
**A.** 7.91% (active)

**Q.** How did the growth turn out when `NNCCc1ccc(NC(=O)CCCc2ccc(C(=O)Nc3ccccc3N)cc2)cc1` was run?
**A.** 72.9%

**Q.** With `C[C@]12CC[C@@H]3c4ccc(O)cc4C[C@@H](O)[C@H]3[C@@H]1CC[C@@H]2O` as the compound, how does the growth read?
**A.** 98.1%

**Q.** How did the growth turn out when `Cc1cc(C)c2nc(C)c(C)[n+]([O-])c2c1` was run?
**A.** 101%

**Q.** `OC(c1cc(-c2ccccc2)nc2ccc(Cl)cc12)C1CCCCN1` (stereo not given) was tested. Which growth did it give?
**A.** -17.1% (active)

**Q.** Which growth does the source give for `O=c1oc2cc(OS(=O)(=O)c3ccc(F)cc3)ccc2c2c1CCCCC2` here?
**A.** 31.3%

**Q.** With `Nc1ncnc(Nc2ccccc2)n1` as the compound, how does the growth read?
**A.** 108%

**Q.** Which growth does the source give for `C=C1C(=O)O[C@H]2[C@H]1CC/C(COC(=O)NCc1ccc(OC)c(OC)c1)=C\CC[C@@]1(C)O[C@@H]21` here?
**A.** 24.3%

**Q.** Which growth does the source give for `COc1ccc(OC)c2c1[nH]c(=O)c1c3ccccc3cn21` here?
**A.** -23.3% (active)

**Q.** For `Cc1cc2nc3c4cc([N+](=O)[O-])cc([N+](=O)[O-])c4n(CCN(C)C)c3nc2cc1C`, which growth is on record?
**A.** 104%

**Q.** For `O=C(CCl)N(c1ccccc1)c1ccccc1`, which growth is on record?
**A.** 104%

**Q.** For `COc1cc(NCc2cn(-c3ccc(C(=O)O)cc3)nc2-c2ccc(C(=O)O)cc2)cc(OC)c1OC`, which growth is on record?
**A.** 102%

**Q.** For `Cc1nnc(-n2c(O)cc(=O)n(-c3ccccc3)c2=S)nc1/C=C/c1ccc(N(C)C)cc1`, which growth is on record?
**A.** 25.8%
